Hits are enriched below; roughly 3.4% of the tested compounds scored in any of these assays.
GPR151 ag = activators of human GPR151, primary screen, cell-based, PathHunter beta-arrestin, luminescence; G-protein coupled receptor 151 (Homo sapiens), Q8TDV0; PathHunter beta-arrestin GPR151 cells; activation, % at 11.2 µM; hit rate 1% among 650,000; AID 1508602, 2020; in the data active means activation above about 4.9%
TEAD-YAP block = TEAD-YAP interaction inhibition, primary screen, TEAD-YAP interaction inhibitor project, luminescence, HEK-TIYL cells; inhibition, % at 9.12 µM; TEAD-Gal4/YAP UAS-luciferase luminescence; hit rate 1.4% among 640,000; AID 1259422, 2018; in the data active means inhibition above about 32%
FBW7 activator = FBW7 E3 ligase activators, primary screen, biochemical, AlphaScreen, human; F-box/WD repeat-containing protein 7 (Homo sapiens), Q969H0; AlphaScreen FBW7–phospho-cyclin E peptide binding, activator screen; normalized activity (activation), % at 26.1 µM; hit rate 0.13% among 650,000; in the data active means normalized activity above about 1.9%;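 further: purified mutant Fbw7 with reduced substrate affinity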
MITF inh = MITF inhibitors, primary screen, biochemical, AlphaScreen, human | AlphaScreen MITF homodimerization, bead proximity signal | AID 1259374, 2018 | Microphthalmia-associated transcription factor (Homo sapiens), O75030 | hit rate 0.91% among 650,000 | inhibition, % at 2.6 µM; in the data active means inhibition above about 50%
GPR151 conf act = GPR151 activators, triplicate retest, confirmation, cell-based, PathHunter beta-arrestin, luminescence; GPR151 PathHunter beta-arrestin cells, 90 min; % of EA-reagent control over plate median; activation, % at 11.2 µM; 6,700 tested, under 10 active; shares compounds with GPR151 ag;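 active means mean percent activation across replicates above the confirmation screen cutoff of 4.91%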
GPR119 ag = GPR119 activators in beta-arrestin cells, counter-screen for GPR151 activator project, cell-based, PathHunter beta-arrestin, luminescence, triplicate | shares compounds with GPR151 ag | 90 min; 0 = compound-well median, 100 = enzyme-acceptor control | activation, % at 11.2 µM | hit rate 0.3% among 6,700;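 active means mean percent activation in the counterscreen above 29.09%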;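 further: counterscreen on off-target GPR119 to flag nonselective hits from the GPR151 activator screen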
Target sequence (Q8TDV5 whole entry, looked up): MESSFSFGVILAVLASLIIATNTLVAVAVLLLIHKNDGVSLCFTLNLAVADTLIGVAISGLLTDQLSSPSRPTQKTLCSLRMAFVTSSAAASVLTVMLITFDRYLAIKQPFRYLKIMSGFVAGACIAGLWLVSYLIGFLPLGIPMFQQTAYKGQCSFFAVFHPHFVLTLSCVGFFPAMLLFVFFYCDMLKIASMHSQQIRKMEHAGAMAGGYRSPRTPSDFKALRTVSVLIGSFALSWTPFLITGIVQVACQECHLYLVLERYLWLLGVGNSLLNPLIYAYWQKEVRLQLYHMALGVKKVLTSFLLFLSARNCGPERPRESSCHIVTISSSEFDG
A number is an active result; n = inactive; x = no result shown.

SMILES	GPR151 ag	TEAD-YAP block	FBW7 activator	MITF inh	GPR151 conf act	GPR119 ag
CN(Cc1cn(-c2ccccc2)nc1-c1ccc(Cl)cc1)C(=O)CCC(=O)O	5.6	n	n	n	n	n
CCOc1ccc(C)cc1S(=O)(=O)n1cnc2ccccc21	5.8	46	n	n	n	n
CC(C)n1c(-c2csc3ccccc23)nc2c(NCCCN3CCCC3=O)ncnc21	6.8	n	n	n	n	n
O=C(C1CCCCC1)N1CCN(S(=O)(=O)c2ccc(F)cc2)CC1	n	n	n	n	x	x
O=S(=O)(CCc1ccccc1)N1CCN(c2ccc(-c3cccnc3)nn2)CC1	n	n	n	n	x	x
CCS(=O)(=O)N1CCN(Cc2cc(OC)ccc2OC)CC1	n	n	n	n	x	x
Cc1sc2nc(C)n(CC(=O)Nc3ccc(F)c(Cl)c3)c(=O)c2c1C	n	n	n	n	x	x
c1ccc(CN2CCC(Nc3ncnc4nc(Nc5ccc(N6CCOCC6)cc5)[nH]c34)CC2)cc1	n	n	n	n	x	x
COc1ccc(-n2nc3ccc(NC(=O)c4ncn[nH]4)cc3n2)cc1Cl	5.0	n	n	n	n	n
O=C(Nc1ccc([N+](=O)[O-])cc1)C1CC1	7.5	n	n	n	n	n
COc1cccc(C(c2nnnn2C(C)C)N2CCN(c3ccccc3)CC2)c1OC (centres undefined)	5.4	n	n	n	n	n
Cc1noc(C)c1-c1nc(N)c2ncn(Cc3ccc(C(F)(F)F)cc3)c2n1	5.8	n	n	n	n	n
COc1ccc(NC(=S)NC(=O)c2ccc3c(c2)OCO3)c([N+](=O)[O-])c1	7.0	n	n	n	n	n
CCCOc1ccc2oc(=O)c3c(c2c1)CCCN3C(=O)CN1CCCC1	5.4	n	n	n	n	n
CC(C(=O)OCC(=O)Nc1ccc(SC(F)F)cc1)N1C(=O)c2ccccc2C1=O (centres undefined)	5.8	n	n	n	n	n
COc1ccc(C2C(C(C)=O)=C(C)N=c3s/c(=C\c4cccnc4)c(=O)n32)c(OC)c1 (centres undefined)	7.1	n	n	n	n	n
Cc1ccc(-c2noc(C3CCN(S(=O)(=O)c4ccccc4)CC3)n2)cc1	n	n	n	n	x	x
COc1ccc(OC)c(CNS(=O)(=O)c2ccc3c(c2)oc(=O)n3C)c1	n	n	n	n	x	x
COC(=O)[C@@H]1C[C@@H](NC(=O)CCc2ccc(C)cc2)CN1C(C)C	n	n	n	n	x	x
CCCCCC(=O)N/N=C/c1cccc(OC)c1	5.2	n	n	n	n	n
NC(=S)NNC(=O)c1cccs1	n	n	n	n	x	x
Cc1cc(C)c2c(c1)[C@@H]1C=CC[C@@H]1[C@H](c1ccc(C(=O)O)cc1)N2	n	n	n	n	x	x
COc1cccc(CN2CCN(Cc3cccc(OCCO)c3)CC2CCO)c1 (centres undefined)	5.2	n	n	n	n	n
Cc1cc(NC(=O)CN2C(=O)[C@H]3CCCN3C(=O)c3ccccc32)no1	n	n	n	n	x	x
CC(C)c1ccc(N2C(=O)NC(=O)/C(=C/c3ccccc3O)C2=O)cc1	12	n	n	n	n	n
SMILES	GPR151 ag	TEAD-YAP block	FBW7 activator	MITF inh	GPR151 conf act	GPR119 ag
CCN(CC)c1cc(O)c([N+](=O)[O-])cc1[N+](=O)[O-]	n	n	n	n	x	x
Cc1ccnc2nc(C(=O)OCC(=O)NC(=O)NC3CCCC3)nn12	n	n	n	n	x	x
CCCC(=O)Oc1c(Cl)cc(N(C(=O)CCC)S(=O)(=O)c2cccc([N+](=O)[O-])c2)cc1Cl	n	n	n	n	x	x
Cc1ccc(NC2=C([N+](=O)[O-])CS(=O)(=O)C2)cc1	6.5	n	n	n	n	n
CCn1c(=O)n(CC(=O)NCC2COc3ccccc3O2)c(=O)c2ccccc21 (centres undefined)	n	n	n	n	x	x
Cc1ccc(C(=O)NC2=NCCS2)cc1	n	n	n	n	x	x
O=C(Cc1cc(=O)[nH][nH]1)N/N=C/C=C/c1ccccc1	5.3	n	n	n	n	n
COc1ccc(-c2cnc3c(Nc4cccc(N(C)C)c4)nccn23)cc1OC	n	n	n	n	x	x

Source: PubChem BioAssay
